In PubChem BioAssay (NCATS) one finds outcome data, which are given here for 60 compounds.

Values without a mark were called inactive. The source made the active and inactive calls. Calls come from the whole dose curve; as a rule, active = well fitted curve in the direction sought with a large enough effect; inconclusive = small, poorly fitted or top-dose-only effect, or another doubt; inactive = no such curve, though single readings can be large; an effect the other way counts as inactive or inconclusive.

Test [1] deals with Alpha-galactosidase (Coffea arabica) (UniProt Q42656). Nature of the test: Counterscreen for Glucocerebrosidase Inhibitors: qHTS Assay for Coffee Bean alpha-Galactosidase at pH 4.5 (AID 957). To be noted: purified coffee bean alpha-galactosidase, fluorogenic substrate; series mostly up to 76.9 µM. Summed up: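 Coffee bean enzyme (2 nM) with 80 uM 4-methylumbelliferyl alpha-D-galactopyranoside in 50 mM citric acid, 0.005% Tween-20, pH 4.5, 20 min at room temperature; compounds 0.7 nM–77 uM. Stopped at pH 10, fluorescence 365/440 nm; AC50 from Hill fits.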
Sequence of Alpha-galactosidase (Coffea arabica) (Q42656 whole entry, looked up): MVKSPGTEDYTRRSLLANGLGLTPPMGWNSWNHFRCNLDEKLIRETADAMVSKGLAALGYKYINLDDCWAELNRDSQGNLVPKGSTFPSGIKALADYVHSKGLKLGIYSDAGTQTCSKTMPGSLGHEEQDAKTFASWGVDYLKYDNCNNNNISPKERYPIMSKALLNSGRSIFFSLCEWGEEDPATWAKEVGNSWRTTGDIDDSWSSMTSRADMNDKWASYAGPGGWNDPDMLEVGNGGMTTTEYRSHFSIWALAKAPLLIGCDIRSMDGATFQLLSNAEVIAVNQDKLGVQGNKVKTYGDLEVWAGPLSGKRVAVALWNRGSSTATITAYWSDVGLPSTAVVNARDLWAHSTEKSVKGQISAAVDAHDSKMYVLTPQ
A general note: A counterscreen serves to expose hits that act by an unwanted route or on another target.

Test [2] shares this target. Nature of the test: Counterscreen for Glucocerebrosidase Inhibitors: qHTS Assay for Coffee Bean alpha-Galactosidase at pH 5.9 (AID 998). To be noted: coffee bean alpha-galactosidase enzyme assay; series mostly up to 76.9 µM. The method in brief: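 Compounds were titrated from 0.7 nM to 77 uM against green coffee bean alpha-galactosidase (2 nM) using 80 uM fluorogenic 4-methylumbelliferyl substrate. After 20 min at room temperature, reactions were stopped at pH 10 and read by fluorescence.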

Take `CO[C@]1(NC(=O)CSCC#N)C(=O)N2C(C(=O)O)=C(CSc3nnnn3C)CS[C@H]21`: in test [1], the compound was called inactive.

On to `Nc1nc(Nc2ccccc2)nc2c1ncn2[C@@H]1O[C@@H](CO)[C@H](O)[C@@H]1O`, for which the compound was called inactive in test [1] and in test [2].

Consider `CN[C@]1(C)[C@@H]2CC[C@@H](C2)C1(C)C`, for which the compound was called inactive in test [1] and in test [2].

`CN[C@@H](CC(C)C)C(=O)N[C@@H]1C(=O)N[C@H](CC(N)=O)C(=O)N[C@H]2C(=O)N[C@H]3C(=O)N[C@H](C(=O)N[C@H](C(=O)O)c4cc(O)cc(O)c4-c4cc3ccc4O)[C@H](O)c3ccc(c(Cl)c3)Oc3cc2cc(c3O[C@@H]2O[C@@H](CO)[C@@H](O)[C@@H](O)[C@H]2O[C@H]2C[C@](C)(N)[C@H](O)[C@H](C)O2)Oc2ccc(cc2Cl)[C@@H]1O`: the result in test [1] and in test [2] was inactive.

As to `CC(N)=NCCCC[C@H](N)C(=O)O`, the outcome in test [1] and in test [2] was inactive.

For the compound `O[C@@](CCN1CCCCC1)(c1ccccc1)C1CCCCC1`, the result in test [1] and in test [2] was inactive.

On to `CNCC[C@H](Oc1ccccc1C)c1ccccc1`, for which the outcome in test [1] and in test [2] was inactive.

Take `O=C1N=C(O)CN1/N=C\c1ccc(-c2ccc([N+](=O)[O-])cc2)o1`: the compound was classed as inactive in test [1] and in test [2].

Consider `C=C1C(=O)O[C@@H]2[C@@H]1CC/C(C)=C\CC[C@@]1(C)O[C@H]21`, for which the call in test [1] and in test [2] was inactive.

Turning to `CC(=O)[C@@]1(O)CC[C@@H]2[C@@H]3CCC4=CC(=O)CC[C@@]4(C)[C@H]3CC[C@]21C`, the compound was classed as inactive in test [1] and in test [2].

`C[C@@H]1C[C@@H]2[C@H]3CCC4=CC(=O)C=C[C@]4(C)[C@]3(Cl)[C@@H](O)C[C@@]2(C)[C@@]1(O)C(=O)CO`: the result in test [1] was inactive.

On to `N[C@H](Cc1ccc(Cl)cc1)C(=O)O`, for which the compound was classed as inactive in test [1] and in test [2].

For `Cc1nnc(SCC2=C(C(=O)O)N3C(=O)[C@@H](NC(=O)Cn4cnnn4)[C@@H]3SC2)s1`, the compound was classed as inactive in test [1] and in test [2].

Regarding `N[C@@H]1CCN(O)C1=O`, the outcome in test [1] and in test [2] was inactive.

In the case of `Oc1ccc([C@@H]2CNCCc3c2cc(O)c(O)c3Cl)cc1`, the compound was classed as inactive in test [1] and in test [2].

In the case of `COc1ccccc1N1CCN(C[C@@H](O)COc2cccc3ccccc23)CC1`, the compound was called inactive in test [1] and in test [2].

Consider `O=C(O)/C=C\[C@H](O)c1ccc(Cl)cc1`, for which, in test [1], the compound was called inactive.

On to `O=C1[C@@H]2C=CC=CC2=NC(=S)N1CCN1CCC(=C(c2ccc(F)cc2)c2ccc(F)cc2)CC1`, for which the result in test [1] and in test [2] was inactive.

Consider `CC(C)(C)NC[C@H](O)COc1cccc2[nH]c(=O)[nH]c12`, for which the call in test [1] and in test [2] was inactive.

`O=C(O)[C@H]1CN(CCCP(=O)(O)O)CCN1`: the result in test [1] and in test [2] was inactive.

In the case of `COc1cccc2c1[C@@H]1CN(CCCCn3c(=O)[nH]c4c(sc5ncc(-c6ccccc6)nc54)c3=O)C[C@H]1CO2`, the call in test [1] and in test [2] was inactive.

Turning to `C=C(C)[C@@H]1CC=C(C(=O)O)CC1`, the compound was classed as inactive in test [1] and in test [2].

Take `Oc1cc2c(cc1O)[C@H](c1ccccc1)CNCC2`: the result in test [1] and in test [2] was inactive.

For the compound `COc1cc2c(cc1OC)[C@H](c1ccccc1)CN(C)CC2`, the result in test [1] and in test [2] was inactive.

Turning to `CN1C(=O)CC[C@@H]1c1cccnc1`, the compound was classed as inactive in test [1] and in test [2].

For `N[C@H](CCC(=O)NCS(=O)(=O)O)C(=O)O`, the compound was called inactive in test [1] and in test [2].

On to `CNC(=O)[C@@H]1O[C@@H](n2cnc3c(N)ncnc32)[C@@H](O)[C@H]1O`, for which the compound was called inactive in test [1] and in test [2].

Take `C/C=C1\C(=O)C[C@@H]2[C@@H]3CCC4=CC(=O)CC[C@@]4(C)[C@H]3CC[C@@]12C`: the result in test [1] and in test [2] was inactive.

Regarding `Nc1nc2c(nc(Br)n2[C@@H]2O[C@H]3COP(=O)(O)O[C@@H]3[C@H]2O)c(=O)[nH]1`, the call in test [1] and in test [2] was inactive.

For `C[C@@H](C[N+](C)(C)C)OC(N)=O`, the call in test [1] and in test [2] was inactive.

With `C=C[C@H](N)CCC(=O)O`, the result in test [1] and in test [2] was inactive.

Consider `COc1ccc(CCN(C)CCC[C@@](C#N)(c2cc(OC)c(OC)c(OC)c2)C(C)C)cc1OC`, for which the outcome in test [1] and in test [2] was inactive.

With `O[C@H](CN1CCN(c2cccc(Cl)c2)CC1)C(c1ccccc1)c1ccccc1`, the compound was classed as inactive in test [1] and in test [2].

As to `Nc1ncnc2c1nc(Sc1ccc(Cl)cc1)n2[C@@H]1O[C@H]2COP(=O)(O)O[C@@H]2[C@H]1O`, the compound was called inactive in test [1] and in test [2].

In the case of `COc1cc2nc(N3CC=[N+](C(=O)c4ccco4)CC3)nc(N)c2cc1OC`, the outcome in test [1] and in test [2] was inactive.

Turning to `CN(C)c1ccc(/C=C2/C(=O)Nc3ccccc32)cc1`, the call in test [1] and in test [2] was inactive.

Turning to `COc1ccc([C@H]2Sc3ccccc3N(CCN(C)C)C(=O)[C@H]2OC(C)=O)cc1`, the result in test [1] and in test [2] was inactive.

As for `CCCCOc1cc(C[C@@H]2CNC(=O)N2)ccc1OC`, the outcome in test [1] and in test [2] was inactive.

Regarding `CCCCCCCCCCCCCCCCCC(=O)O[C@H](CC(=O)O)C[N+](C)(C)C`, the compound was classed as inactive in test [1] and in test [2].

`O=C1NC(O)=NC1(c1ccccc1)c1ccccc1`: the compound was classed as inactive in test [1] and in test [2].

Turning to `OC[C@@H]1O[C@@H](n2cnc3c(N[C@@H]4C[C@@H]5CC[C@H]4C5)ncnc32)[C@@H](O)[C@H]1O`, the compound was classed as inactive in test [1] and in test [2].

Consider `Fc1cccc(/C=N\N=C/c2cccc(F)c2)c1`, for which the compound was called inactive in test [1] and in test [2].

Consider `CSc1ccc2c(c1)N(CC[C@H]1CCCCN1C)c1ccccc1S2`, for which the result in test [1] and in test [2] was inactive.

Regarding `O=C(c1ccccc1)c1ccc2n1CC[C@H]2C(=O)O`, the outcome in test [1] and in test [2] was inactive.

Turning to `O=C(OCCN1CCCCC1)c1c[nH]c2ccccc12`, the compound was called inactive in test [1] and in test [2].

`Nc1nc(Cl)nc2c1ncn2[C@@H]1O[C@@H](CO)[C@@H](O)[C@H]1O`: the outcome in test [1] and in test [2] was inactive.

With `C[C@@H](C(=O)O)c1cccc(C(=O)c2ccccc2)c1`, the call in test [1] and in test [2] was inactive.

Take `C[C@@H](CN1CCC(Cc2ccccc2)CC1)[C@H](O)c1ccc(O)cc1`: the outcome in test [1] and in test [2] was inactive.

With `N[C@@H](CO)C(=O)NNCc1ccc(O)c(O)c1O`, the result in test [1] and in test [2] was inactive.

For `CC(=O)O[C@]1(C(C)=O)CC[C@@H]2[C@@H]3C=C(Cl)C4=CC(=O)[C@H]5C[C@@H]5[C@]4(C)[C@H]3CC[C@]21C`, the compound was called inactive in test [1] and in test [2].

Turning to `CC(=O)OCC1=C(C(=O)O)N2C(=O)[C@@H](NC(=O)CSc3ccncc3)[C@@H]2SC1`, the compound was called inactive in test [1] and in test [2].

As to `CC(C)(C)[C@@]1(O)CCN2C[C@@H]3c4ccccc4CCc4cccc(c43)[C@@H]2C1`, the compound was classed as inactive in test [1] and in test [2].

Regarding `CCN(CC)CC#CCOC(=O)[C@@](O)(c1ccccc1)C1CCCCC1`, the call in test [1] and in test [2] was inactive.

On to `CCOC(=O)C1=C(C)NC(C)=C(C(=O)OC)[C@H]1c1cccc([N+](=O)[O-])c1`, for which the call in test [1] and in test [2] was inactive.

For `OC[C@@H]1O[C@H](O)[C@@H](Cl)[C@H](O)[C@@H]1O`, the compound was classed as inactive in test [1] and in test [2].

Consider `COc1cc([C@H](O)CO)ccc1O`, for which the compound was called inactive in test [1] and in test [2].

In the case of `C[C@@H](/C=C\c1cccc(Oc2ccc(F)cc2)c1)N(O)C(N)=O`, the outcome in test [1] and in test [2] was inactive.

Take `CC1(C)CCC(NC(=O)[C@H](N)CCC(=O)O)CC1`: the call in test [1] and in test [2] was inactive.

In the case of `COCCOC(=O)C1=C(C)NC(C)=C(C(=O)OC(C)C)[C@@H]1c1cccc([N+](=O)[O-])c1`, the call in test [1] and in test [2] was inactive.

Regarding `Nc1nc(Cl)nc2c1ncn2[C@@H]1O[C@@H](COP(=O)(O)OP(=O)(O)OP(=O)(O)O)[C@@H](O)[C@H]1O`, the result in test [1] and in test [2] was inactive.
